Measurements as given in PubChem BioAssay (NCATS).
Where “and” joins values, the source holds several entries; their conditions need not be identical. Identical values can stand only once. Results filed as inconclusive are left out. Some structures have more than one record in an assay (separate samples or runs), and their calls can disagree. Calls of active or inactive are those of the source. Unless noted, calls follow the shape of the dose curve; as a rule, active = well fitted curve in either direction with a large enough effect (not every such curve was filed as active); inconclusive = small, poorly fitted or top-dose-only effect, or another doubt; inactive = flat fitted curve, though single readings scatter.

Key:
[1] = AP1 Signaling Pathway (AID 357); details: ME-180 AP-1-bla reporter, EGF-induced, beta-lactamase ratio, 5 h; also: % is scaled to controls: 0 for no effect and ±100 for the full control effect
How it was run: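 ME-180 cells with beta-lactamase reporter under AP-1 response element, stimulated with EC50 EGF; compounds tested in titration series, 5 h at 37 °C. CCF4 substrate added 2.5 h at room temperature; 460/530 nm emission ratio gave %activity and AC50.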

[2] = target: Cytochrome P450 1A2 (Homo sapiens) (UniProt P05177); assay: p450-cyp1a2 (AID 410; calls by dose curve; also: potency is read from the fitted curve at half-maximal effect;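 as to activity change, negative = inhibition: -100% = full effect of reference inhibitor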); details: recombinant CYP1A2, luciferin-ME demethylation, luminescence; series mostly up to 57 µM
Sequence of Cytochrome P450 1A2 (Homo sapiens) (P05177 whole entry, looked up): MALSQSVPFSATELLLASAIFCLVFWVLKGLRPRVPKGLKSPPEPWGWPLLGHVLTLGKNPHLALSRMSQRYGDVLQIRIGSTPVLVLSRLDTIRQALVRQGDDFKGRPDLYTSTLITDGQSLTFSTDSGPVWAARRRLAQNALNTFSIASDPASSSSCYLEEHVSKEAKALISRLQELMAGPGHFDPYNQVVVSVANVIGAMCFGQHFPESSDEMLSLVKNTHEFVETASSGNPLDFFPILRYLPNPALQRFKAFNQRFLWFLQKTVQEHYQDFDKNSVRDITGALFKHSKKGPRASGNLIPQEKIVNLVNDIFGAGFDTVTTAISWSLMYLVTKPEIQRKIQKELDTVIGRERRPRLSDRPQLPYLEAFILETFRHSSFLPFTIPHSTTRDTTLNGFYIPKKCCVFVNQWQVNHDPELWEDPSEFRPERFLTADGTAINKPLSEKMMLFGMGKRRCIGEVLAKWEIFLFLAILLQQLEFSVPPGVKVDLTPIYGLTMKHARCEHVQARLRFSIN
How it was run: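 20nM CYP1A2, 100uM Luciferin-ME (=Km), 100mM KPO4; cpd 10 min RT; +NADPH regen, 60 min RT; stop/detect 20 min; luminescence. Normalized to furafylline 57 uM = full inhibition.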

[3] = NFAT Signaling Pathway (AID 444); details: Jurkat NFAT-bla M1, carbachol, beta-lactamase ratio, 5 h;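 also: carbachol stimulus at about its EC50 of 1 µM final; % is scaled to controls: 0 for no effect and ±100 for the full control effect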
How it was run: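 Jurkat cells with NFAT-driven β-lactamase reporter and co-expressed M1 receptor, stimulated with carbachol (final 1 uM, ~EC50), compound titration, 5 h at 37 °C. CCF4 loaded 1 h at RT; 460/530 nm ratio gave %activity and AC50.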

[4] = Stat Signaling Pathway (AID 446); details: ME-180 (cervical carcinoma) SIE beta-lactamase reporter, IL-6 stimulated, 5 h;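 also: ME-180 cervical cancer cells given 40 pM IL-6 alongside compound; SIE-controlled beta-lactamase reporter measured as 460/530 nm FRET emission ratio; % is scaled to controls: 0 for no effect and ±100 for the full control effect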
How it was run: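 FRET read-out (405 nm excitation, 460/530 nm emission) of a beta-lactamase reporter under a STAT-inducible element in ME-180 cervical carcinoma cells. Cells with compound receive 40 pM IL-6 for 5 h. Values are normalised to AC90 stimulation and AC90 JAK-inhibitor controls.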

[5] = Cell Viability - BJ (AID 421; calls by dose curve;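 also: potency is read from the fitted curve at half-maximal effect; cells exposed to compound for 40 hours at 37 °C before readout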); details: BJ fibroblast viability, qHTS
How it was run: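 Cytotoxicity as drop in intracellular ATP (CellTiter-Glo, 20 min RT) after 40 hr compound exposure of BJ fibroblasts at 37 °C. Titrations scaled between DMSO and 100 uM tamoxifen, Hill-fitted for AC50.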

[6] = Cell Viability - Hek293 (AID 427;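 active = compounds whose dose-response curve shows a full or clear partial loss of cell viability, called from curve shape rather than a numeric limit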;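 also: potency is read from the fitted curve at half-maximal effect; cells exposed to compound for 40 hours at 37 °C before reading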); details: qHTS
How it was run: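 Luminescent ATP content (CellTiter-Glo, 20 min at room temperature) was measured after a 40 hr, 37 °C compound exposure of HEK293 cells. AC50 values came from Hill-equation fits of qHTS concentration-response data normalized to DMSO and 100 uM tamoxifen.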

[7] = Cell Viability - HepG2 (AID 433; calls by dose curve;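 also: potency is read from the fitted curve at half-maximal effect; cells exposed to compound for 40 hours; potency for ATP loss meaning cytotoxicity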); details: qHTS
How it was run: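 Cytotoxicity read as ATP loss (CellTiter-Glo luminescence) after 40 hr compound exposure of HepG2, 1500 cells/well, 37 °C. AC50 by Hill equation; 0% set by DMSO, 100% inhibition by 100 uM tamoxifen.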

[8] = Cell Viability - MRC5 (AID 434; calls by dose curve;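 also: potency is read from the fitted curve at half-maximal effect; cells exposed to compound for 40 hours at 37 °C; potency reflects cytotoxicity seen as loss of intracellular ATP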); details: MRC5 lung fibroblast viability, qHTS
How it was run: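 ATP luminescence read-out (CellTiter-Glo, 20 min RT) after 40 hr, 37 °C compound exposure of 1500 MRC5 cells/well. Data normalized to DMSO (basal) and 100 uM tamoxifen (100% inhibition); AC50 from standard Hill equation.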

[9] = Cell Viability - SK-N-SH (AID 435; calls by dose curve; also: potency is read from the fitted curve at half-maximal effect); details: SK-N-SH neuroblastoma cell viability qHTS
How it was run: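 qHTS cytotoxicity: CellTiter-Glo ATP luminescence after 40 h compound exposure of human neuroblastoma SK-N-SH cells at 37 °C. AC50 derived by Hill-equation fitting, with DMSO as basal and 100 uM tamoxifen as full inhibition.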

CC(=O)NCCc1c[nH]c2ccccc12
active: Potency [2] 15.8 µM
inactive: activity change, negative = inhibition ([1]; at 38 µM (top of the series)) 3.76% | activity change, negative = inhibition ([3]; at 38 µM (top of the series)) 5.76%

CC[C@@]1(O)C(=O)OCc2c1cc1n(c2=O)Cc2cc3ccccc3nc2-1
active: activity change, negative = inhibition ([1]; at 17.2 µM (top of the series)) -111% | activity change, negative = inhibition ([1]; at 38 µM (top of the series)) -97.5% | Potency [2] 7.94 µM and 2.51 µM and 1.58 µM | activity change, negative = inhibition ([3]; at 17.2 µM (top of the series)) -85.5% | activity change, negative = inhibition ([3]; at 38 µM (top of the series)) -97% | activity, negative = inhibition ([4]; at 17.2 µM (top of the series)) -95.6% | activity, negative = inhibition ([4]; at 38 µM (top of the series)) 42.7%

CN(C)[C@@H]1C(=O)C(C(N)=O)=C(O)[C@@]2(O)C(=O)C3=C(O)c4c(O)cccc4[C@@](C)(O)[C@H]3[C@H](O)[C@@H]12
inactive: activity change, negative = inhibition ([1]; at 17.2 µM (top of the series)) 12.6% | Potency [5] > 92 µM | Potency [6] > 92 µM | Potency [7] > 92 µM | Potency [8] > 92 µM | Potency [9] > 92 µM | activity change, negative = inhibition ([3]; at 17.2 µM (top of the series)) 0.604% | activity, negative = inhibition ([4]; at 17.2 µM (top of the series)) 3.84%

CCCN(CCC)[C@@H]1CCc2ccc(O)cc2C1
inactive: activity change, negative = inhibition ([1]; at 38 µM (top of the series)) 4.4% and -2.26% | Potency [2] | activity, negative = inhibition ([4]; at 38 µM (top of the series)) -20.3% and 11.5%

O=c1cccc2n1CC1CNC[C@H]2C1
inactive and 31.6 µM (active): Potency [2]
inactive: activity change, negative = inhibition ([1]; at 17.2 µM (top of the series)) -4.28% | activity change, negative = inhibition ([3]; at 17.2 µM (top of the series)) -12.9% | activity, negative = inhibition ([4]; at 17.2 µM (top of the series)) 6.88%

c1ccc2sc(C3(N4CCCCC4)CCCCC3)cc2c1
inactive: activity change, negative = inhibition ([1]; at 38 µM (top of the series)) -1.54% | Potency [2] | activity, negative = inhibition ([4]; at 38 µM (top of the series)) -24.8%

C[C@]12N[C@H](Cc3ccccc31)c1ccccc12
inactive: activity change, negative = inhibition ([1]; at 38 µM (top of the series)) -6.02% and 8.41% | Potency [2] | activity change, negative = inhibition ([3]; at 38 µM (top of the series)) -11.3% and -3.27% | activity, negative = inhibition ([4]; at 38 µM (top of the series)) 16.1% and 6.66%
